We go through 18 compounds from PubChem BioAssay (NCATS).

Results filed as inconclusive are left out. Unmarked numbers belong to inactive results. Calls of active or inactive are those of the source. Calls follow the shape of the dose curve; as a rule, active = well fitted curve in the direction sought with a large enough effect; inconclusive = small, poorly fitted or top-dose-only effect, or another doubt; inactive = no such curve, though single readings can be large; an effect the other way counts as inactive or inconclusive. Residues, ends and D or L forms follow the SMILES beside them. *: point of attachment. Cbz = O=C(OCc1ccccc1)*

One assay concerns CRL-7250. Kind of assay: Cytotoxic Profiling of Annotated Libraries Using Quantitative High-Throughput Screening (AID 1296008). Also: nearly all actives have a fitted effect of over 60% in size. Also: potency is read from the fitted curve at half-maximal effect. Conditions: Five cell lines viability, CellTiter-Glo ATP luminescence, 48-72 h; max response: hits give low values. Put shortly: (§1)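 Cells exposed to compounds for 48 or 72 hr at 37 degrees Celsius. Viability read as ATP-coupled luminescence with CellTiter-Glo after 10 min at room temperature.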
A general note: Cellular ATP, detected with luciferase, serves as a proxy for viable cell number.

The test system of a further assay is HEK293. The assay is described as above. Conditions: Five cell lines viability, CellTiter-Glo ATP luminescence, 48-72 h; max response: hits give low values. Put shortly: as §1
For the next assay, the system named is KB-3-1. The assay is described as above. Conditions: Five cell lines viability, CellTiter-Glo ATP luminescence, 48-72 h; max response: hits give low values. Put shortly: as §1
The subject of a further assay is NIH3T3. The assay is described as above. Conditions: Five cell lines viability, CellTiter-Glo ATP luminescence, 48-72 h; max response: hits give low values. A digest of the protocol:
as §1

For another assay, the system named is MCC-26. Description: qHTS assay to identify novel small-molecules to repurpose for Merkel cell carcinoma treatment (AID 1296009). Also: nearly all actives have a fitted effect of over 60% in size. Also: potency is read from the fitted curve at half-maximal effect. Conditions: MCC and control cell lines, CellTiter-Glo viability, 72 h; series mostly up to 46 µM. A digest of the protocol: (§2)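 CellTiter-Glo luminescence after 72 hr compound exposure at 37 degree celsius gave cell viability. Libraries NPC and MIPE were run as 8- and 11-point dose responses; RLUs normalized to DMSO (negative) and no-cell (cytotoxicity) controls.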

The next assay concerns UISO. Described as above. Conditions: MCC and control cell lines, CellTiter-Glo viability, 72 h; series mostly up to 46 µM. Put shortly: as §2
The next assay has as its system WaGa. Described as above. Conditions: MCC and control cell lines, CellTiter-Glo viability, 72 h; series mostly up to 46 µM. Put shortly:
as §2

For another assay, the system named is HaCat. Description: Cytotoxic Profiling of Annotated Libraries Using Quantitative High-Throughput Screening (AID 1296008). Also: nearly all actives have a fitted effect of over 60% in size. Also: potency is read from the fitted curve at half-maximal effect. Conditions: Five cell lines viability, CellTiter-Glo ATP luminescence, 48-72 h; max response: hits give low values. A digest of the protocol:
as §1

In another assay the test system is MKL-2. Kind of assay: qHTS assay to identify novel small-molecules to repurpose for Merkel cell carcinoma treatment (AID 1296009). Also: nearly all actives have a fitted effect of over 60% in size. Also: potency is read from the fitted curve at half-maximal effect. Conditions: MCC and control cell lines, CellTiter-Glo viability, 72 h; series mostly up to 46 µM. A digest of the protocol:
as §2
(In general: In qHTS, concentration-response curves come from the screen itself.)

The test system of another assay is CASKI. Kind of assay: Primary qHTS to identify gynecologic anti-cancer compounds using libraries of approved drugs and bioactive compounds (AID 1345084). Also: nearly all actives have a fitted effect of over 55% in size. Conditions: Gynecologic cancer cell panel viability, ATPlite luminescence, 48 h; series mostly up to 57.5 µM. Put shortly:
(§3)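 Cells, 1,000 per well, were allowed to settle for 16 h at 37 C before compound addition. Five concentrations were tested for 48 h, and viability was read by ATPlite luminescence after 15 min at room temperature.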

The test system of the next assay is Es-2. Described as above. Conditions: Gynecologic cancer cell panel viability, ATPlite luminescence, 48 h; series mostly up to 57.5 µM. A digest of the protocol: as §3
In another assay the test system is MCC-13. Description: qHTS assay to identify novel small-molecules to repurpose for Merkel cell carcinoma treatment (AID 1296009). Also: nearly all actives have a fitted effect of over 60% in size. Also: potency is read from the fitted curve at half-maximal effect. Conditions: MCC and control cell lines, CellTiter-Glo viability, 72 h; series mostly up to 46 µM. Put shortly:
as §2

Another assay deals with MKL-1. Described as above. Conditions: MCC and control cell lines, CellTiter-Glo viability, 72 h; series mostly up to 46 µM. A digest of the protocol: as §2
% is scaled to controls: 0 for no effect and ±100 for the full control effect.

Turning to `N=c1ccn2c(n1)O[C@H]1[C@@H](O)[C@@H](CO)O[C@H]12`, the max response is -13.3% with CRL-7250 and -23.9% in the assay on KB-3-1. Besides, the Potency in the assay on HEK293 was 4180 nM (active); in the assay on NIH3T3 it was 3320 nM (active); in the assay on UISO it was 526 nM (active); in the assay on WaGa it was 2090 nM (active). In addition, in the assay on MCC-26, the Potency entry is “inactive”.
Regarding `CC1=C(C(=O)Nc2cc3cn[nH]c3cc2F)C(c2ccc(Cl)cc2F)N=C(c2ccnc(Cl)c2)N1` (centres undefined), the values for the max response in the assay on CRL-7250 and with HaCat were -26.3% and -46.1%, respectively. The Potency in the assay with HEK293 was 13200 nM (active); with NIH3T3 it was 11800 nM (active); in the assay with MKL-2, 20900 nM (active); in the assay on WaGa it was 10500 nM (active). For the same compound, the Potency result in the assay on MCC-26, in the assay on CASKI and in the assay with Es-2 was “inactive” each time.
As to `CNC(=O)Nc1ccc(-c2nc(N3CC4CCC(C3)O4)c3cnn(C4CCC5(CC4)OCCO5)c3n2)cc1`, the Potency in the assay on CRL-7250 is 4.7 nM (active); with HEK293, 6.6 nM (active); in the assay on NIH3T3, 52.6 nM (active). In the assay on HaCat, the max response was -19.6%.
As to `COc1cc2c(cc1OC)[C@@H]1C(=O)c3ccc4c(c3O[C@@H]1CO2)C=CC(C)(C)O4`, the Potency in the assay with CRL-7250 is 14.8 nM (active); in the assay on HEK293 it was 52.6 nM (active); with MKL-1, 1870 nM (active); in the assay with MKL-2 it was 935 nM (active); with WaGa, 662 nM (active). Also, in the assay on HaCat, the max response is -2.92%. In addition, in the assay with MCC-13, the Potency entry is “inactive”.
Turning to `COc1cc(C(=O)NC2CCN(C)CC2)ccc1Nc1ncc2c(n1)N(C1CCCC1)CCC(=O)N2C(C)C`, the max response is -17.1% in the assay with CRL-7250 and -42.1% in the assay on HaCat. In addition, the Potency in the assay with HEK293 was 8330 nM (active); with NIH3T3 it was 1320 nM (active); with MKL-1, 2350 nM (active); in the assay with WaGa it was 1870 nM (active).
On to `Cc1ccc([N+](=O)[O-])cc1S(=O)(=O)N(C)N=Cc1cnc2ccc(Br)cn12`, for which the Potency was 18.7 nM (active) in the assay on CRL-7250; 23.5 nM (active) in the assay with HEK293; 20.9 nM (active) in the assay on KB-3-1; 74.3 nM (active) with NIH3T3; 209 nM (active) in the assay on MKL-2; 41.8 nM (active) in the assay with UISO.
Regarding `CC(C)C[C@@H](C=O)NC(=O)[C@H](CC(C)C)NC(=O)[C@H](CC(C)C)NC(=O)OCc1ccccc1` (Cbz-Leu-Leu-Leu-aldehyde), the Potency with CRL-7250 is 1660 nM (active); in the assay with HEK293 it was 1050 nM (active); in the assay on HaCat, 3320 nM (active); in the assay on NIH3T3 it was 2960 nM (active); in the assay with MCC-13 it was 2640 nM (active); in the assay on MCC-26, 2350 nM (active). Moreover, the Potency with MKL-1 was 935 nM (active); in the assay on MKL-2, 743 nM (active); with UISO, 1180 nM (active); in the assay on WaGa, 935 nM (active).
For the compound `CCS(=O)(=O)Nc1ccc2[nH]c(O)c(C(=Nc3ccc(CN4CCCCC4)cc3)c3ccccc3)c2c1`, the Potency with CRL-7250 is 1320 nM (active); with HEK293, 743 nM (active); in the assay on KB-3-1, 9350 nM (active); in the assay on NIH3T3, 264 nM (active); in the assay with MCC-13 it was 5260 nM (active); with MCC-26 it was 1480 nM (active). The Potency in the assay with UISO was 20900 nM (active). Further, in the assay on MKL-2, the Potency result is “inactive”.
Consider `N#Cc1ccc(COC[C@H]2O[C@@H](n3c(NCc4ccc(Cl)c(Cl)c4)nc4c(N)ncnc43)[C@@H](O)[C@@H]2O)cc1`, for which, in the assay on CRL-7250, the max response was -5.8%. Further, the values for the Potency in the assay with HEK293 and with HaCat were 16600 nM (active) and 11800 nM (active), respectively. Moreover, the Potency result in the assay with MCC-26 was “inactive”.
On to `COC1=C2C[C@@H](C)C[C@H](OC)[C@@H](O)[C@@H](C)C=C(C)[C@H](OC(N)=O)[C@@H](OC)C=CC=C(C)C(=O)NC(=CC1=O)C2=O`, for which the Potency in the assay with CRL-7250 is 7430 nM (active); with HEK293, 4690 nM (active); with KB-3-1 it was 2090 nM (active); in the assay on NIH3T3 it was 9350 nM (active); in the assay with MKL-1 it was 11800 nM (active); in the assay with MKL-2 it was 8330 nM (active). Besides, the Potency in the assay with WaGa is 20900 nM (active).
On to `COc1cc2c(Nc3ccc(Cl)c(Cl)c3F)ncnc2cc1OCC1C[C@@H]2CN(C)C[C@H]2C1`, for which the Potency in the assay on CRL-7250 is 9350 nM (active); in the assay on HEK293, 4690 nM (active); with KB-3-1, 5900 nM (active); in the assay on MKL-1, 7430 nM (active); in the assay on UISO it was 4180 nM (active); in the assay on WaGa, 18700 nM (active). In the assay on HaCat, the max response was -106%.
Regarding `Cc1cc(C(=O)NOCCO)c(Nc2ccc(I)cc2F)n(C)c1=O`, the Potency in the assay on CRL-7250 is 743 nM (active). The max response with HEK293 is -3.43%; with HaCat, -66.6%; in the assay on KB-3-1, -2.94%. For the same compound, the Potency result in the assay on MCC-26, in the assay with MKL-1, in the assay with MKL-2, with UISO and in the assay with WaGa was “inactive” each time.
On to `COc1ccc(C=Cc2cc(OC)c(OC)c(OC)c2)cc1NC(=O)[C@H](N)CO`, for which the Potency in the assay with CRL-7250 is 33.2 nM (active); with HEK293 it was 3.7 nM (active); in the assay on KB-3-1, 3 nM (active); with MKL-2, 6.6 nM (active); in the assay on UISO, 5.3 nM (active). For the same compound, in the assay with HaCat, the max response is 4.22%.
With `O=c1[nH]c(=O)n([C@H]2C[C@@H](O)[C@@H](CO)O2)cc1F`, the Potency with CRL-7250 was 18700 nM (active); with HEK293 it was 52.6 nM (active); in the assay on KB-3-1, 13200 nM (active); in the assay on NIH3T3, 18.7 nM (active); in the assay on MCC-13, 332 nM (active); in the assay on WaGa, 66.2 nM (active).
As to `O=C(O)C[C@H](O)C[C@H](O)C=Cc1c(C2CC2)nc2ccccc2c1-c1ccc(F)cc1`, the Potency was 662 nM (active) with CRL-7250; 9350 nM (active) with HEK293; 4690 nM (active) in the assay with HaCat; 20900 nM (active) with NIH3T3; 5900 nM (active) in the assay with MCC-13; 5900 nM (active) with MKL-1. The results for the Potency in the assay on MKL-2, in the assay with UISO and with WaGa were 3320 nM (active), 2350 nM (active) and 7430 nM (active), respectively.
On to `CCN(CC)CCCCNc1ncc2c(n1)N(C)C(=O)N(c1c(Cl)c(OC)cc(OC)c1Cl)C2`, for which the Potency is 14800 nM (active) in the assay on CRL-7250 and 2090 nM (active) with HEK293. The max response in the assay with KB-3-1 was -30%. The Potency entry in the assay on MCC-13, in the assay on MKL-1 and in the assay on WaGa was “inactive” each time.
Turning to `Cc1cc(Nc2ncc3c(n2)N(C)C(=O)N(c2cc(NC(=O)c4cccc(C(F)(F)F)c4)ccc2C)C3)n(C)n1`, the Potency in the assay with CRL-7250 was 469 nM (active); with HEK293, 418 nM (active); with HaCat, 833 nM (active); with NIH3T3, 1320 nM (active); in the assay on MCC-13, 2090 nM (active); in the assay on MCC-26 it was 1180 nM (active). For the same compound, the Potency with UISO was 526 nM (active).
Consider `Nc1ncn([C@@H]2O[C@H](CO)[C@@H](O)[C@@H]2O)c(=O)n1`, for which the Potency was 5260 nM (active) with CRL-7250, 4180 nM (active) in the assay with HEK293 and 8330 nM (active) with KB-3-1. Also, the max response in the assay with HaCat is -5.4%. Besides, the Potency result in the assay with MKL-1 and in the assay on MKL-2 was “inactive” throughout.
